# Compound: CCc1cnn2c(NCc3ccc[n+]([O-])c3)cc(N3CCCC[C@H]3CCO)nc12 [dinaciclib]
# Assay: cell viability remaining relative to DMSO control; higher = less cytotoxic (more viable cells)
# Conditions: 100 nM; 24 h
# Protocol: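 Solid tumor cell lines were treated with dinaciclib (100 nM) for 24 hr. Viability was measured by CellTiter-Glo ATP luminescence and expressed as % of DMSO-treated control wells (mean of 2-6 plates, triplicate wells per plate).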
row,Target,cell viability remaining [%]
1,SNB19,70.1
2,EFE184,93.1
3,A375,62
4,CAPAN2,51.4
5,H520,30.8
6,HT29,57.8
7,BT549,51.3
8,A172,73.1
9,BT20,45.2
10,COLO792,8.9
11,CALU6,58.4
12,H4,34.1
13,HCT116,55.4
14,HEC59,67.6
15,CHP212,19.7
16,UACC62,57.1
17,AZ521,56.1
18,SKMEL3,42.9
19,CAPAN1,85.3
20,MDAMB468,29.1

row,Target,cell viability remaining [%]
1,SNU423,36.7
2,SW837,79.8
3,SAOS2,32.2
4,SJSA1,66.7
5,786O,44.3
6,H69,87.1
7,OAW42,44.2
8,G401,10.4
9,NCI-H1395,36
10,ACHN,72.1
11,HS852T,54.3
12,HEC251,91.8
13,MCF7,76
14,T98G,53.4
15,NCI-H322,69.1
16,WM115,69.1
17,SKMEL5,76.8
18,HCT15,45.4
19,COV644,23.3
20,KURAMOCHI,121
